# From ChEMBL document CHEMBL1961873, “Compounds: GSK PKIS; Assays: Nanosyn kinase panel” (2012)
# Tests used:
# [1] = biological target: Dual specificity protein kinase CLK3 (Homo sapiens) (UniProt P49761); conditions: at 1 µM;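 further: each value is the mean inhibition of CLK3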
# [2] = biological target: Dual specificity tyrosine-phosphorylation-regulated kinase 1A (Homo sapiens) (UniProt Q13627); conditions: at 0.1 µM
# [3] = biological target: Dual specificity tyrosine-phosphorylation-regulated kinase 1A (Homo sapiens) (UniProt Q13627); conditions: at 1 µM
# [4] = biological target: Dual specificity tyrosine-phosphorylation-regulated kinase 1B (Homo sapiens) (UniProt Q9Y463); conditions: at 0.1 µM
# [5] = biological target: Dual specificity tyrosine-phosphorylation-regulated kinase 1B (Homo sapiens) (UniProt Q9Y463); conditions: at 1 µM
# [6] = biological target: T1, Dual specificity tyrosine-phosphorylation-regulated kinase 2 (Homo sapiens) (UniProt Q92630); conditions: at 0.1 µM
# T1 sequence (whole entry): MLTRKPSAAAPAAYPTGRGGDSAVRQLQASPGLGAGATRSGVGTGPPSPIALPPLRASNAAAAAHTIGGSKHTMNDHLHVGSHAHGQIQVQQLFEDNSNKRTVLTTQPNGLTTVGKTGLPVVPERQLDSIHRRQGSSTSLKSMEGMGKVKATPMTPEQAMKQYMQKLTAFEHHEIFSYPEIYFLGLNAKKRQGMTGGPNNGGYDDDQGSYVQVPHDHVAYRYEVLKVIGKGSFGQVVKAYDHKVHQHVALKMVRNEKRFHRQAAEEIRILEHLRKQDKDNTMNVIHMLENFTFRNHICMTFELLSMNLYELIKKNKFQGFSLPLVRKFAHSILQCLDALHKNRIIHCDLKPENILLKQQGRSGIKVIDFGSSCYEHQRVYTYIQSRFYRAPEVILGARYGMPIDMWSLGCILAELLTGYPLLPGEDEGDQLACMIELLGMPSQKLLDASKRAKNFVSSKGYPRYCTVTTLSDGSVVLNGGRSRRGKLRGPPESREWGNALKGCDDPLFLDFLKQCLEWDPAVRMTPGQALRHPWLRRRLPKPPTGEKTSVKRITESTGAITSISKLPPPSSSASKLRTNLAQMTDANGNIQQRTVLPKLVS
# [7] = biological target: T1, Dual specificity tyrosine-phosphorylation-regulated kinase 2 (Homo sapiens); conditions: at 1 µM
# [8] = biological target: Glycogen synthase kinase-3 alpha (Homo sapiens) (UniProt P49840); conditions: at 0.1 µM
# [9] = biological target: Glycogen synthase kinase-3 alpha (Homo sapiens) (UniProt P49840); conditions: at 1 µM
# [10] = biological target: Glycogen synthase kinase-3 beta (Homo sapiens) (UniProt P49841); conditions: at 0.1 µM
# [11] = biological target: Glycogen synthase kinase-3 beta (Homo sapiens) (UniProt P49841); conditions: at 1 µM
# [12] = biological target: Homeodomain-interacting protein kinase 1 (Homo sapiens) (UniProt Q86Z02); conditions: at 0.1 µM
# [13] = biological target: Homeodomain-interacting protein kinase 1 (Homo sapiens) (UniProt Q86Z02); conditions: at 1 µM
# [14] = biological target: T2, Homeodomain-interacting protein kinase 4 (Homo sapiens) (UniProt Q8NE63); conditions: at 0.1 µM
# T2 sequence (whole entry): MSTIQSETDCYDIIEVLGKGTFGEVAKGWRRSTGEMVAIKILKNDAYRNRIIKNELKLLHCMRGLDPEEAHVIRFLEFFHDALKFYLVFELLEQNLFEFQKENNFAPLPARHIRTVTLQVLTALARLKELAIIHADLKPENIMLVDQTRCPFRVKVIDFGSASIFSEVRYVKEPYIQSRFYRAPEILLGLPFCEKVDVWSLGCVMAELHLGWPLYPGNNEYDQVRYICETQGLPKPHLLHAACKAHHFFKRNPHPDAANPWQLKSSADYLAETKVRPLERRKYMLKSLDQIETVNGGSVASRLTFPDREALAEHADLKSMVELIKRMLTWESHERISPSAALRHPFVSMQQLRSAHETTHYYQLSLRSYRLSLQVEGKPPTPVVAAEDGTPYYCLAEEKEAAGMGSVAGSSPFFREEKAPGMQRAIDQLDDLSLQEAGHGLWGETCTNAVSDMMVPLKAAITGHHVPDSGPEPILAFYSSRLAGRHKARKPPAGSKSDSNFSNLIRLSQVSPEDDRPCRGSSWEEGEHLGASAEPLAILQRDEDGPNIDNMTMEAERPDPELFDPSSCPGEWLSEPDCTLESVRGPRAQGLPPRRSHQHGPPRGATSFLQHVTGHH
# [15] = biological target: T2, Homeodomain-interacting protein kinase 4 (Homo sapiens); conditions: at 1 µM
# [16] = biological target: Mitogen-activated protein kinase 9 (Homo sapiens) (UniProt P45984); conditions: at 0.1 µM
# [17] = biological target: Mitogen-activated protein kinase 9 (Homo sapiens) (UniProt P45984); conditions: at 1 µM
# [18] = biological target: Mitogen-activated protein kinase 1 (Homo sapiens) (UniProt P28482); conditions: at 0.1 µM
# [19] = biological target: Mitogen-activated protein kinase 1 (Homo sapiens) (UniProt P28482); conditions: at 1 µM
# [20] = biological target: Mitogen-activated protein kinase 3 (Homo sapiens) (UniProt P27361); conditions: at 0.1 µM;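 further: each value is a mean inhibition figure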
# Chain of Mitogen-activated protein kinase 3 (Homo sapiens) (P27361 whole entry): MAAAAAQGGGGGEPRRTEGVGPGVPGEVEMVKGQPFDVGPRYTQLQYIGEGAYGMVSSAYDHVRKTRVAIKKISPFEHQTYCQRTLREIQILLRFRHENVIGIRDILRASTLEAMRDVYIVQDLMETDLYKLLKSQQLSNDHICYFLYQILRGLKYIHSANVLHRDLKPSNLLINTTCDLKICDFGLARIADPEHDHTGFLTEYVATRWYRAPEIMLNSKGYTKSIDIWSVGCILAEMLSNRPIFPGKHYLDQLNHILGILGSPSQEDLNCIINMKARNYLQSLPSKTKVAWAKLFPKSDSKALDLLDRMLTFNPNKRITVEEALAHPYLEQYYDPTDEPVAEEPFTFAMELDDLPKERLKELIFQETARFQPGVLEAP
# Chain of Dual specificity tyrosine-phosphorylation-regulated kinase 1B (Homo sapiens) (Q9Y463 whole entry, looked up): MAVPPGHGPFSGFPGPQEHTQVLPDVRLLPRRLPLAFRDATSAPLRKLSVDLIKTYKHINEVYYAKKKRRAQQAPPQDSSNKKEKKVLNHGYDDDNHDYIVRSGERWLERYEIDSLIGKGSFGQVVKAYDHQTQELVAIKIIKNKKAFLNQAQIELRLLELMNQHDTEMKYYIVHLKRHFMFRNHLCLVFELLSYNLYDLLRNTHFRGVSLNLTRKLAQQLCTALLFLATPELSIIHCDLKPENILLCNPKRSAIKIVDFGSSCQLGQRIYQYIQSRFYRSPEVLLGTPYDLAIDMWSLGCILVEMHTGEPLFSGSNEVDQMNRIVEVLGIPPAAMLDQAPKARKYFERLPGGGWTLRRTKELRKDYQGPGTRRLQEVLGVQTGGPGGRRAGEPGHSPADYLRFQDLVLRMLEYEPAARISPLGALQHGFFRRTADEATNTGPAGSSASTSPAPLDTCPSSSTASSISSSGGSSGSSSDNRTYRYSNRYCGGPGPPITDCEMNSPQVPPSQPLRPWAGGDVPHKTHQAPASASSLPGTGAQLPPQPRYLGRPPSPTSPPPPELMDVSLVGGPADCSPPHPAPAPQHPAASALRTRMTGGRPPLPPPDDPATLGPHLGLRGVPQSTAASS
# Chain of Homeodomain-interacting protein kinase 1 (Homo sapiens) (Q86Z02 whole entry, looked up): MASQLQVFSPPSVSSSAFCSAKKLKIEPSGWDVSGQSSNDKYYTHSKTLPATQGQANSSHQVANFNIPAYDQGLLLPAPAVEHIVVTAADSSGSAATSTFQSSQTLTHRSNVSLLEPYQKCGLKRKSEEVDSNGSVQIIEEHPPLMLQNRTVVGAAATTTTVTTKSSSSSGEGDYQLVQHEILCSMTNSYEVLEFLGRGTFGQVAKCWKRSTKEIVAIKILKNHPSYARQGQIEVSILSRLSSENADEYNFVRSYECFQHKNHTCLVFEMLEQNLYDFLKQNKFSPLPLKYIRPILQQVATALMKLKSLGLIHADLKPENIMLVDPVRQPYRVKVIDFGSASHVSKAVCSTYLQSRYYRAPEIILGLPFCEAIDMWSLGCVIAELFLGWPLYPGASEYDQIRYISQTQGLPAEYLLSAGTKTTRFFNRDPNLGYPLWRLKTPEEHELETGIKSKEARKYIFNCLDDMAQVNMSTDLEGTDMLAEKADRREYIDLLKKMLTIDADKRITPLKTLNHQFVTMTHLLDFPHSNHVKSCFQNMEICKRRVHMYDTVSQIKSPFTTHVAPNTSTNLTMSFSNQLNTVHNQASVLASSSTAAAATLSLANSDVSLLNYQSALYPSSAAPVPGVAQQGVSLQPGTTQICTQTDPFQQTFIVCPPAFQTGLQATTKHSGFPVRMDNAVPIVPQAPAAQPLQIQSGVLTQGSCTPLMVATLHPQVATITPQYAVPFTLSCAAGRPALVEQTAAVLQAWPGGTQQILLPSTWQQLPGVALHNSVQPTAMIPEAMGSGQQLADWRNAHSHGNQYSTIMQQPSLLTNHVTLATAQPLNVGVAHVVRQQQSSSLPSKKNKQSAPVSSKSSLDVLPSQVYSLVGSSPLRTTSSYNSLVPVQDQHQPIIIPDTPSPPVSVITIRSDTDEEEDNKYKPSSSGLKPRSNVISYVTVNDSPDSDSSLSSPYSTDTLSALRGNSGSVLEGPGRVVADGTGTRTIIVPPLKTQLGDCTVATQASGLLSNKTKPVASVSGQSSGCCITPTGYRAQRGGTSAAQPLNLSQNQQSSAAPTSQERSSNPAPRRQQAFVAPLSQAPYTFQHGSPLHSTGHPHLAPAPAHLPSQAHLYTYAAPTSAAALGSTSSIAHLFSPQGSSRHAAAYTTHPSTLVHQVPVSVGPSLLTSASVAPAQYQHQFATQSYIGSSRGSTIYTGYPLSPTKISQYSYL
# Chain of Mitogen-activated protein kinase 9 (Homo sapiens) (P45984 whole entry, looked up): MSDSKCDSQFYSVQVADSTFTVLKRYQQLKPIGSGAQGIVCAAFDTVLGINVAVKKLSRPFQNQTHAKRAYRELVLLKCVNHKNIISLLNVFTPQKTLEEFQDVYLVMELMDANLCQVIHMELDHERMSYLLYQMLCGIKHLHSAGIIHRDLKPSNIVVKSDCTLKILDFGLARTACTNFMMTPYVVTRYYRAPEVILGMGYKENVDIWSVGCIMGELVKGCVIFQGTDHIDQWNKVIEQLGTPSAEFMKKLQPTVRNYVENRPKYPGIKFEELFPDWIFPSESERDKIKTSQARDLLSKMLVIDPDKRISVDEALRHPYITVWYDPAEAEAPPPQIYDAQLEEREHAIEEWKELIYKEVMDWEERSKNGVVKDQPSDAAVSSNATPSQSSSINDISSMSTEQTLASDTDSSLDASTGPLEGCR
# Chain of Dual specificity protein kinase CLK3 (Homo sapiens) (P49761 whole entry, looked up): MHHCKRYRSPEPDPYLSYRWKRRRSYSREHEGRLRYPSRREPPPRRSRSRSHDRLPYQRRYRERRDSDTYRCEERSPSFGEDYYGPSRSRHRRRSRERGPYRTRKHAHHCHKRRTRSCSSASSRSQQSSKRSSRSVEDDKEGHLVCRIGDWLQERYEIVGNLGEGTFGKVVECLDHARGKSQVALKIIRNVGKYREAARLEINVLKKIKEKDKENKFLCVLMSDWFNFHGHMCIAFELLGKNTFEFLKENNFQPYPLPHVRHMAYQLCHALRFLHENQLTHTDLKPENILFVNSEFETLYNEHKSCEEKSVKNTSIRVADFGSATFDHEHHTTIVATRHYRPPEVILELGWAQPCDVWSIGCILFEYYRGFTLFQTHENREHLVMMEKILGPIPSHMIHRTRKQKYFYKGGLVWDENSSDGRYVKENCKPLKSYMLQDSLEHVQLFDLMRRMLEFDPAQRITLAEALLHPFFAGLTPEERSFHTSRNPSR
# Chain of Glycogen synthase kinase-3 beta (Homo sapiens) (P49841 whole entry, looked up): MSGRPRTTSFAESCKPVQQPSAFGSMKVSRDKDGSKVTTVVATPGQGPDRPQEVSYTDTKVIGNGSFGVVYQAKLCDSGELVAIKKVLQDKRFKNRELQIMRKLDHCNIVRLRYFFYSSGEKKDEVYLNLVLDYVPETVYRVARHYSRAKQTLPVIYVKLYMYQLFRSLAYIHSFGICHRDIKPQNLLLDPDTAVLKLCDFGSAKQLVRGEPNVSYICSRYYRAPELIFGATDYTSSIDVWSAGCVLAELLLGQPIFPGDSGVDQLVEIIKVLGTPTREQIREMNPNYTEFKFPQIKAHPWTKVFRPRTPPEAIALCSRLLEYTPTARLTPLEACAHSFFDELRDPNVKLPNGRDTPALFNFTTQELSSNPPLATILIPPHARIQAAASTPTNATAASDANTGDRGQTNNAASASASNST
# Chain of Glycogen synthase kinase-3 alpha (Homo sapiens) (P49840 2-483 limits assumed): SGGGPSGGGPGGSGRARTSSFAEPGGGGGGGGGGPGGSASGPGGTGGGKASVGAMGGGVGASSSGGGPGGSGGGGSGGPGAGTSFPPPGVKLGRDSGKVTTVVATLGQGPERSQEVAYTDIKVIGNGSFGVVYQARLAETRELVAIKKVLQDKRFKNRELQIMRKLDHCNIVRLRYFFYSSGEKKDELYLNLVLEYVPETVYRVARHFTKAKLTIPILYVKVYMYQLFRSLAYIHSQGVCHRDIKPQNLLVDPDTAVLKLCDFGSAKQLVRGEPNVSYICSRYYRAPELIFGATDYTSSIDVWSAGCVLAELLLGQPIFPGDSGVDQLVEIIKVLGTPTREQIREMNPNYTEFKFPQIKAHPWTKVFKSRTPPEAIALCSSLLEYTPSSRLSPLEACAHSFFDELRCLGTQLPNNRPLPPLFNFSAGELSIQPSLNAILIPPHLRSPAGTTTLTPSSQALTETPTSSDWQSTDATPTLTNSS
# Chain of Mitogen-activated protein kinase 1 (Homo sapiens) (P28482 whole entry): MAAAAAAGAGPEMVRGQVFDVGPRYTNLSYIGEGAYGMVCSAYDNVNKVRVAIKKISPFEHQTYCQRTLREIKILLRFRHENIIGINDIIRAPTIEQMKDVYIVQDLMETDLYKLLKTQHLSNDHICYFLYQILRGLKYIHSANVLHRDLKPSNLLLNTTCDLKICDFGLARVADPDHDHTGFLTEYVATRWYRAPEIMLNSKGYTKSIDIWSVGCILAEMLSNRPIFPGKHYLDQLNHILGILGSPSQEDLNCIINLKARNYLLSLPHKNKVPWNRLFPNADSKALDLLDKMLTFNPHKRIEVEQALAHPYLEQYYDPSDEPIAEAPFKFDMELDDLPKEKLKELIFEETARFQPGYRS
Structure (SMILES),inhibition [1],inhibition [2],inhibition [3],inhibition [4],inhibition [5],inhibition [6],inhibition [7],inhibition [8],inhibition [9],inhibition [10],inhibition [11],inhibition [12],inhibition [13],inhibition [14],inhibition [15],inhibition [16],inhibition [17],inhibition [18],inhibition [19],inhibition [20]
Cc1ccc(O)cc1Nc1ccnc2ccc(S(C)(=O)=O)cc12,3.42%,4.16%,12.6%,0.55%,2.94%,3.03%,4.88%,2.64%,1.72%,1.89%,3.47%,-0.12%,1.59%,2.64%,8.27%,4.77%,5.22%,5.91%,5.63%,5.26%
Cc1ccc2c(-c3ccnc(Nc4cccc(C(F)(F)F)c4)n3)c(-c3ccccc3)nn2n1,2.3%,3.65%,2.62%,1.3%,2.46%,4.31%,5.83%,22.6%,68.5%,35.7%,76%,0.33%,3.87%,1.36%,13.5%,30.1%,82.2%,6.13%,9.3%,5.72%
NS(=O)(=O)c1ccc(Nc2cc(-c3cccc(O)c3)n[nH]2)cc1,2.62%,3.45%,7.37%,0.5%,2.4%,3.82%,4.65%,2.99%,6.38%,2.02%,5.21%,-1.93%,2.36%,0.59%,3.33%,5.37%,6.35%,5.89%,4.96%,4.41%
NS(=O)(=O)c1cccc(-c2cc3ccncc3cc2OCc2ccccc2)c1,3.46%,3.42%,5.5%,0.3%,2.52%,3.59%,3.57%,1.97%,4.81%,0.8%,3.55%,1.1%,6.53%,1.76%,8.61%,0.94%,3.75%,4.71%,5.84%,4.25%
Nc1nccc(C#Cc2cncnc2Nc2ccc(OCc3cccc(F)c3)c(Cl)c2)n1,3.1%,3.44%,10.8%,1.71%,4.87%,3.08%,4.89%,4.01%,14.3%,2.94%,10.5%,-0.05%,6.94%,4.23%,8.43%,3.97%,4.23%,3.54%,4.87%,1.83%
O=S(=O)(CCOCc1ccc(-c2ccc3ncnc(Nc4ccc(OCc5cccc(F)c5)c(Cl)c4)c3c2)o1)c1ccccc1,0.14%,1.15%,1.59%,-0.1%,2.9%,0.96%,2.34%,2.99%,5.63%,2.14%,5.91%,-2.8%,2.64%,2.22%,5.69%,0.13%,0.74%,2.68%,3.54%,3.68%
Cc1ccc2c(c1)/C(=N/Nc1ccc(S(N)(=O)=O)cc1)C(=O)N2,-0.91%,-1.04%,2.94%,-1.01%,1.94%,0.43%,-0.62%,4.1%,31.3%,1.9%,23.7%,-4.8%,0%,-2.11%,-0.65%,2.38%,1.49%,-0.67%,2.7%,2.34%
CCn1c(-c2nonc2N)nc2c(C#CC(C)(C)O)nc(OCCNC)cc21,0.43%,2.71%,2.94%,-0.33%,-0.29%,5.86%,5.26%,11.6%,49.9%,8.59%,46.8%,-1.59%,7.86%,0.33%,1.92%,3.85%,2.84%,5.46%,5.18%,3.73%
[O-][S+]1CCN(Cc2ccc(-c3ccc4ncnc(Nc5ccc(OCc6ccccc6)c(Cl)c5)c4c3)o2)CC1,-0.64%,1.81%,2.81%,0.05%,0.51%,1.29%,0.17%,1.1%,1.03%,0.33%,1.33%,-1.84%,0.05%,0.81%,2.27%,-0.11%,2.26%,3.15%,4.09%,1.32%
COc1cc2ncnc(Nc3ccc(C)c(O)c3)c2cc1OC,2.38%,5.24%,7.48%,0.95%,4.18%,2.96%,4.5%,4.81%,8.57%,4.62%,11.2%,2.85%,2.79%,3.31%,9.35%,4.57%,5.02%,5.5%,7.98%,4.96%
CN(C)CCCn1c(-c2nonc2N)nc2cnccc21,1.96%,3.5%,8.9%,0.77%,4.52%,2.75%,3.79%,2.45%,15.1%,2.77%,12.3%,1.03%,-0.49%,0.39%,0.4%,5.36%,4.57%,2.21%,4.9%,2.32%
CCn1c(-c2nonc2N)nc2ccc(F)cc21,1.23%,5.13%,10.8%,-0.23%,1.12%,4.17%,4.15%,3.78%,4.96%,3%,3.37%,2.6%,2.13%,2.47%,3.5%,5.8%,7.99%,6.8%,8.85%,6.33%
CN(c1ccc(NC(=O)Nc2ccc(OC(F)(F)F)cc2)cc1)c1ccnc(Nc2cccc(S(N)(=O)=O)c2)n1,1.99%,1.32%,1.5%,-2.14%,-0.44%,2.23%,3.14%,2.09%,9.4%,0.92%,13.6%,1.06%,34%,62.4%,83.6%,1.46%,3.15%,4.33%,3.93%,2.67%
